34 molecules from PubChem BioAssay AID463173 (ICCB-Longwood Screening Facility, Harvard Medical School, 2010) can be followed below.

The structures appear in SMILES notation. The campaign covered roughly 52,000 compounds. About 1,700 (3.3%) were called active. Rule as the data show it: active = survival mostly below about 52% (no sharp cut-off); inactive = mostly above about 56%. What follows is part of a selection rich in actives, with near analogues and random picks from the rest.

For the assay, the system named is Wild type. Kind of assay: growth inhibition of S. aureus wild type versus tarO mutant, primary screen, teichoic acid synthesis inhibitors, RN4220, OD600 (AID 463173). The settings on record: S. aureus RN4220 wild type/DeltatarO growth, OD600, 18 h, hits give low values, screened at 18.75 µg/mL (by protocol).
Turning to `COc1ccc2c(Sc3ccccc3)c(C(=O)NCc3cccc(OC)c3OC)[nH]c2c1`, the survival was 89% (inactive).
For `Cn1ncc2c(N3CCN(c4ccccc4Cl)CC3)ncnc21`, the survival is 127% (inactive).
As for `CCOC(=O)CSc1nc(-c2ccc(C)cc2C)cc(-c2ccccc2)c1C#N`, the figure is 63% (inactive); as for `CCN(CC)CCOC(=O)c1ccc(NC(=O)c2cc3c(s2)-c2ccccc2OC3)cc1`, 5% (active); as for `Cc1nc(N2CCCC2)c2c(C(=O)Nc3ccc(C)c(Cl)c3)c(C)oc2n1`, 130% (inactive).
In the case of `CC(C)CCNC(=O)CCC(=O)N1Cc2ccccc2Oc2ncccc21` it was 65% (inactive); in that of `CCOC(=O)Cn1c(=O)oc2cc(S(=O)(=O)N3CCN(c4ccc(C(C)=O)cc4)CC3)ccc21`, 81% (inactive); in that of `COc1cc(-c2nc(-c3ccccc3)c(-c3ccc(Br)cc3)[nH]2)cc(OC)c1O`, 5% (active).
As for `Cc1ccc(C)c(N2CCN(C(=O)C3CCN(S(=O)(=O)c4cn(C)cn4)CC3)CC2)c1`, the figure is 75% (inactive).
`Cc1ccc(NC(=O)c2nc(S(=O)(=O)Cc3cccc(C)c3)ncc2Cl)cc1`: the survival is -1% (active).
In the case of `CCc1ccc(NC(=O)CC2C(=O)N(c3ccccc3)C(=O)N2C(C)C)cc1` (centres undefined) it was -6% (active).
In the case of `CCCc1nn2c(=O)cc(COC(=O)c3cccc(NC(=O)COc4ccc(F)cc4)c3)nc2s1` it was 80% (inactive).
In the case of `O=C(O)CCNc1ccc(Cl)cn1`, the survival is 86% (inactive).
Consider `O=C(Nc1c(C(=O)N2CCN(c3ccccc3)CC2)oc2ccccc12)c1ccc(Br)o1`, for which the survival is 81% (inactive).
As for `Cc1cccc(NC(=O)Cn2c(=O)sc3ccccc32)c1`, the figure is 119% (inactive); as for `CC(C)c1cnc2c(c1SCC(=O)NC(C)(C)C)c(=O)n(C)c(=O)n2C`, 80% (inactive).
As for `CCCN1CCN(CCCNC(=O)c2cc3c(=O)n(CC)c4ccccc4c3s2)CC1`, the figure is 85% (inactive).
Turning to `O=S1(=O)c2ccccc2N(Cc2cccc(Cl)c2)c2ccccc21`, the survival is -2% (active).
As for `Cc1nn(C(=O)c2cccc([N+](=O)[O-])c2C)c(C)c1S(=O)(=O)N1CCOCC1`, the figure is 64% (inactive); as for `COc1ccc(C2=NS(=O)(=O)N(C)C(C(=O)Nc3ccc(OC(F)(F)F)cc3)=C2)cc1`, 55% (inactive).
As for `O=C(CSc1n[nH]c(-c2ccccc2Cl)n1)NCc1ccc(F)cc1`, the figure is -6% (active).
In the case of `CN(C)c1ccc(CNC(=O)C2CCN(S(=O)(=O)c3cn(C)cn3)CC2)cc1` it was -2% (active); in that of `Cc1ccc(Cl)cc1NC(=O)CSc1nc(C)c(C)c(C)c1C#N`, 86% (inactive).
As for `Cc1ccc(C)c(Oc2nc3c(c(=O)n(C)c(=O)n3C)n2Cc2ccccc2)c1`, the survival is 73% (inactive).
As for `COc1ccc(CCNC(=O)c2ccc3nc(CCc4ccccc4)oc3c2)cc1OC`, the survival was 10% (active).
As for `Oc1cccc(Nc2nc(-c3ccccc3)nc3ccccc23)c1`, the figure is 19% (inactive); as for `COc1cc2c(cc1NC(=O)COc1cc(C)cc(C)c1)oc1ccccc12`, 75% (inactive).
As for `COc1ccccc1N1CCN(C(=O)c2cc(S(=O)(=O)N3CCC(C)CC3)cn2C)CC1`, the figure is 0% (active).
For the molecule `CN1CCN(C(=O)C(=O)Nc2c3c(nn2-c2ccc(Cl)cc2)CSC3)CC1`, the survival is 71% (inactive).
Turning to `Cc1ccc(-c2nnc3ccccc3c2C(=O)Nc2cccc(C(F)(F)F)c2)cc1`, the survival was 120% (inactive).
As for `Cn1cc(S(=O)(=O)N2CCCCCC2)cc1C(=O)N1CCN(c2ccc(F)cc2)CC1`, the figure is 71% (inactive).
In the case of `O=C(NCCc1ccccc1)c1ccc2c(c1)N(Cc1ccc(F)cc1)C(=O)CS2` it was 88% (inactive); in that of `COc1ccc(-c2oc3ncn4nc(COc5cccc(C)c5C)nc4c3c2-c2ccc(OC)cc2)cc1`, 77% (inactive).
In the case of `CC(C)Cn1c(C2CC(=O)N(c3ccccc3Cl)C2)nc2ccccc21` (centres undefined) it was 97% (inactive).
